Inconclusive results are not listed. Activity calls are given as the source filed them. Unless noted, the call rests on the fitted dose curve; in most records, active means well fitted curve in the direction sought with a large enough effect; inconclusive means small, poorly fitted or top-dose-only effect, or another doubt; inactive means no such curve, though single readings can be large; an effect the other way counts as inactive or inconclusive.
Experiments:
[1] = qHTS profiling of the MIPE4 collection as inhibitors of Plasmodium falciparum (3D7) proliferation (AID 743344; call rule not given here;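 further: scaled between DMSO vehicle wells and 0.29 µM artemisinin as full inhibition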); settings: P. falciparum 3D7 in erythrocytes, SYBR Green DNA fluorescence, 72 h; at 28.5 µM unless noted
Procedure, shortened: (§1)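 Parasite DNA was quantified by SYBR Green I fluorescence (ex 485, em 535 nm) after overnight lysis in saponin/Triton buffer at room temperature. Cultures at 0.3% parasitemia and 2.5% hematocrit were first exposed to compound for 72 h at 37 C; signals were normalised to artemisinin (0.29 uM) and vehicle wells.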

[2] = qHTS profiling of the MIPE4 collection as inhibitors of Plasmodium falciparum (DD2) proliferation (AID 743345; call rule not given here); settings: P. falciparum Dd2 in erythrocytes, SYBR Green DNA, 72 h; at 28.5 µM unless noted
Procedure, shortened: as §1

[3] = qHTS profiling of the MIPE4 collection as inhibitors of Plasmodium falciparum (DD2) proliferation (Rep 2) (AID 743346; call rule not given here); settings: P. falciparum Dd2 in erythrocytes, SYBR Green DNA, 72 h; at 28.5 µM unless noted
Procedure, shortened: as §1

[4] = qHTS profiling of the MIPE4 collection as inhibitors of Plasmodium falciparum (HB3) proliferation (AID 743347; call rule not given here;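 further: plate controls were DMSO vehicle wells for no effect and artemisinin wells for full effect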); settings: P. falciparum HB3 in erythrocytes, SYBR Green DNA, 72 h; at 28.5 µM unless noted
Procedure, shortened: as §1

[5] = High-throughput drug toxicity screening in the BPDCN cell line Gen2.2 (AID 1224824; call rule not given here;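 further: cells exposed to compounds for 48 h before reading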); settings: Gen2.2 BPDCN cells; at 45.8 µM (top of the series) unless noted
Procedure, shortened: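 CellTiter-Glo luminescence read after 48 h compound exposure at 37 C defines viability; percent activity set with DMSO as 100% and bortezomib (9.2 uM final) as 0%. 500 exponentially growing cells per well, RPMI plus 10% FBS.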

[6] = High-throughput drug toxicity screening in the BPDCN cell line Cal-1 (AID 1224825; call rule not given here); settings: Cal-1 BPDCN cell viability, qHTS; at 45.8 µM (top of the series) unless noted
Procedure, shortened: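 Viability of the BPDCN line Cal-1 is measured as ATP-based luminescence (CellTiter-Glo) following 48 h incubation with compounds. Percent activity uses DMSO-treated wells as 100% and 9.2 uM bortezomib as 0%.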

[7] = qHTS assay for measurement of the activity of small molecule inhibitors on Zika virus induced Caspase-3 activity in human astrocytoma cells (AID 1224859);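 further: plate controls were ZIKV-infected untreated cells for no effect and uninfected cells for full effect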
Procedure, shortened: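 Caspase activation in ZIKV-infected SNB-19 cells (2 FFU/cell, 6 h) measured by Caspase-Glo 3/7 luminescence after 30 min RT; compound pre-incubated 1 h; normalised to uninfected and infected controls.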

[8] = qHTS Screen of the MIPE 4.0 Collection Against Ewings Sarcoma (RDES) (AID 1259252); further: nearly all actives have a fitted effect of over 35% in size; further: potency means the concentration at half of the fitted maximal effect
Procedure, shortened: (§2)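 Compound titrations go onto adherent log-phase cells 4 h after seeding, incubate 48 h at 37C, then CellTiter-Glo luminescence reports viability relative to DMSO and cell-free controls.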

[9] = qHTS Screen of the MIPE 4.0 Collection Against Ewings Sarcoma (TC71) (AID 1259253); further: nearly all actives have a fitted effect of over 40% in size; further: potency means the concentration at half of the fitted maximal effect
Procedure, shortened: as §2

[10] = qHTS Screen of the MIPE 4.0 Collection Against Ewings Sarcoma (EW8) (AID 1259255); further: nearly all actives have a fitted effect of over 35% in size; further: potency means the concentration at half of the fitted maximal effect;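 on viability: 100% = DMSO-treated cells and 0% = medium-only wells without cells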
Procedure, shortened: as §2

[11] = qHTS Screen of the MIPE 4.0 Collection Against Ewings Sarcoma (TC32) (AID 1259256); further: nearly all actives have a fitted effect of over 45% in size; further: potency means the concentration at half of the fitted maximal effect
Procedure, shortened: as §2

[12] = qHTS assay for measurement of the activity of small molecule inhibitors on Zika virus induced Caspase-3 activity in human iPSC derived neural progenitor cells (hNPCs) (AID 1224857); further: % of control where 0% means no effect; nearly all actives have a fitted effect of over 65% in size
Procedure, shortened: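 Zika virus (2 FFU/cell) infection of human iPSC-derived NPCs, 6 h, following 1 h compound preincubation. Read-out: Caspase-Glo 3/7 luminescence.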

[13] = qHTS profiling for inhibitors of Plasmodium falciparum (HB3) proliferation (AID 743324); settings: Plasmodium falciparum HB3 blood-stage proliferation; at 28.7 µM (top of the series) unless noted;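 further: 100% = DMSO vehicle wells and 0% = artemisinin-treated control wells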
Procedure, shortened: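 SYBR Green fluorescence (485 ex/535 em) of lysed cultures, incubated overnight at room temperature in the dark, quantifies parasite DNA. Infected erythrocytes at 0.3% parasitemia and 2.5% hematocrit were exposed 72 h; values normalized to DMSO and 0.29 uM artemisinin controls.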

[14] = Identifying Small Molecule Inhibitors of Pancreatic Cancer Stem Cells (Panc1, Spheroid) (AID 1259359);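 further: compound exposure lasted 48 h before reading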
Procedure, shortened: (§3)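 Viability is scored by CellTiter-Glo luminescence 48 h after dosing, expressed as percent activity against vehicle and no-cell references. Spheroid formats rely on cells cultured 14 days in stem cell media beforehand.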

[15] = Identifying Small Molecule Inhibitors of Pancreatic Cancer Stem Cells (SN12C, Spheroid) (AID 1259360); settings: Potency: SN12C spheroid viability; further: potency means the concentration at half of the fitted maximal effect;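 on viability (% of control): 100% = DMSO-treated cells and 0% = wells without cells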
Procedure, shortened: (§4)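 Adherent (2D) versus sphere (3D) formats; spheres generated 14 d in SCM beforehand. Compound transferred by pin tool after 4 h, 48 h incubation, CellTiter-Glo endpoint.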

[16] = Identifying Small Molecule Inhibitors of Pancreatic Cancer Stem Cells (A278, Adherent) (AID 1259361); further: nearly all actives have a fitted effect of over 35% in size
Procedure, shortened: as §3

[17] = Identifying Small Molecule Inhibitors of Pancreatic Cancer Stem Cells (Panc1, Adherent) (AID 1259362); settings: Potency: viability; further: potency means the concentration at half of the fitted maximal effect;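 on viability, % of control: compound exposure lasted 48 h before the viability read; plate controls were DMSO-treated cells for no effect and cell-free media wells for full effect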
Procedure, shortened: as §3

[18] = Identifying Small Molecule Inhibitors of Pancreatic Cancer Stem Cells (A2780, Spheroid) (AID 1259357); settings: Potency: A2780 spheroid viability;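 further: spheroids pre-formed over 14 days in stem cell medium on hydrogel; compound exposure lasted 48 h before the ATP luminescence read; 100% = DMSO treated cells and 0% = wells without cells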
Procedure, shortened: as §4

Structure (SMILES)	parasite growth, % of DMSO control [1]	parasite growth remaining, % of DMSO control (lower = more inhibition) [2]	parasite growth, % of control (lower = inhibition) [3]	growth, % of control [4]	cell viability, % of control (lower = more cytotoxic) [5]	viability (% of control) [6]	Potency [7]	Potency [8]	Potency [9]	Potency [10]	Potency [11]	Potency [12]	remaining proliferation (% of control), lower = more inhibition [13] [%]	Potency [14]	Potency [15]	IC50 (viability decrease) [16]	Potency [17]	Potency [18]
C[C@@H]1[C@H](C)CC[C@]2(C(=O)O)CC[C@]3(C)C(=CC[C@@H]4[C@@]5(C)CC[C@H](O)C(C)(C)[C@H]5CC[C@]43C)[C@@H]12	4.81% [at 57.5 µM]	55.6% [at 57.5 µM]	8% [at 57.5 µM]	3.02% [at 57.5 µM]	41.3% [at 92.2 µM]	29% [at 92.2 µM]	inactive	2.7 µM (active)	1.71 µM (active)	5.4 µM (active)	1.52 µM (active)							
COc1cc(CNC(=O)CCCCC=CC(C)C)ccc1O					145%	27.5%		5.9 µM (active)	16.6 µM (active)	6.62 µM (active)		inactive						
CN1CCc2c(n(Cc3ccc(C(=O)NO)cc3)c3ccccc23)C1		11.6%		4.11%	17.7%	3.16%		14.8 µM (active)	18.7 µM (active)		13.2 µM (active)	inactive						
Clc1ccc(C2(c3ccc(-c4cn[nH]c4)cc3)CCNCC2)cc1		9.74%	12.8%	4.19%	16.8%	10.8%		14.8 µM (active)			20.9 µM (active)	inactive						
CC(C)[C@H](O)C(=O)N[C@@H](C)C(=O)N[C@@H]1C(=O)N(C)CCc2ccccc21	13.3%	14.9%	26.2%	17.8%	95.1%	95.1%		16.6 µM (active)		inactive	inactive	inactive						
NC(=O)c1nnn(Cc2cc(Cl)c(C(=O)c3ccc(Cl)cc3)c(Cl)c2)c1N	23.3%	33.4%	37%	6.97%	390%	45.1%			18.7 µM (active)	26.4 µM (active)	20.9 µM (active)	inactive						
COc1c(C)cnc(Cn2cnc3c(Cl)nc(N)nc32)c1C	28.9%	49.8%	31.8%		9.9%	18.7%		0.187 µM (active)			0.132 µM (active)	inactive	9.05	inactive	0.264 µM (active)	0.0935 µM (active)	0.0332 µM (active)	
COc1cccc(OC)c1-c1cc(C(=O)NC2(C(=O)O)C3CC4CC(C3)CC2C4)nn1-c1ccnc2cc(Cl)ccc12 (stereo unspecified)	31.4%	33.7%	29.8%	7.09%	119%	128%	inactive	inactive	inactive	inactive			47.3		inactive	20.9 µM (active)	inactive	inactive

Reference: PubChem BioAssay (NCATS)
